# Measured values as given in PubChem BioAssay (NCATS).
# Results filed as inconclusive are left out. Where a call stands in place of a potency, no number is given. The source made the active and inactive calls. Unless noted, calls follow the shape of the full dose curve.
# Tests used:
# [1] = target: Cytochrome P450 2C9 (Homo sapiens) (UniProt P11712); assay: qHTS Assay for Inhibitors and Substrates of Cytochrome P450 2C9 (AID 883; active = well fitted curve in the direction sought with a large enough effect; an effect the other way counts as inactive or inconclusive; also: potency is read from the fitted curve at half-maximal effect; nearly all actives have a fitted effect of over 60% in size)
# Sequence of Cytochrome P450 2C9 (Homo sapiens) (P11712 whole entry, looked up): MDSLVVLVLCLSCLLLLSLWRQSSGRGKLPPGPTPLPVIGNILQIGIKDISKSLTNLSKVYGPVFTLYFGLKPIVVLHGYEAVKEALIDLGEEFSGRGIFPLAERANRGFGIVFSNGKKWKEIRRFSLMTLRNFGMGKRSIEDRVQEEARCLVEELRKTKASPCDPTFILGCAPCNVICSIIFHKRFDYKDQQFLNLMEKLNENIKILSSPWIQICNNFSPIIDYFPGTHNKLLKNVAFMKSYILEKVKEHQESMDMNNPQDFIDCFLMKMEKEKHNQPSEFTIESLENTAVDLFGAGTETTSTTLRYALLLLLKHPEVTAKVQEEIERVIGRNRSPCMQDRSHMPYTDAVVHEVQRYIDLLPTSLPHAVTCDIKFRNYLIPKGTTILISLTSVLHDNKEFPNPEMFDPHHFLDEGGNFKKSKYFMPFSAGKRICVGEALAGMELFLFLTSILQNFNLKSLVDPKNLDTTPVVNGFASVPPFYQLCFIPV
# Summary of the method: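 Human CYP2C9 (10nM) with Luciferin-H at 100uM (its KM) in 25mM KPO4; compound preincubated 10 min at 37C, then NADPH regeneration for 60 min at 37C. Luciferin read by luminescence after detection reagent; normalized to 57uM sulphaphenazole as full inhibition.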
# [2] = target: Cytochrome P450 3A4 (Homo sapiens) (UniProt P08684); assay: qHTS Assay for Inhibitors and Substrates of Cytochrome P450 3A4 (AID 884; active = well fitted curve in the direction sought with a large enough effect; an effect the other way counts as inactive or inconclusive; also: potency is read from the fitted curve at half-maximal effect; nearly all actives have a fitted effect of over 50% in size)
# Sequence of Cytochrome P450 3A4 (Homo sapiens) (P08684 whole entry, looked up): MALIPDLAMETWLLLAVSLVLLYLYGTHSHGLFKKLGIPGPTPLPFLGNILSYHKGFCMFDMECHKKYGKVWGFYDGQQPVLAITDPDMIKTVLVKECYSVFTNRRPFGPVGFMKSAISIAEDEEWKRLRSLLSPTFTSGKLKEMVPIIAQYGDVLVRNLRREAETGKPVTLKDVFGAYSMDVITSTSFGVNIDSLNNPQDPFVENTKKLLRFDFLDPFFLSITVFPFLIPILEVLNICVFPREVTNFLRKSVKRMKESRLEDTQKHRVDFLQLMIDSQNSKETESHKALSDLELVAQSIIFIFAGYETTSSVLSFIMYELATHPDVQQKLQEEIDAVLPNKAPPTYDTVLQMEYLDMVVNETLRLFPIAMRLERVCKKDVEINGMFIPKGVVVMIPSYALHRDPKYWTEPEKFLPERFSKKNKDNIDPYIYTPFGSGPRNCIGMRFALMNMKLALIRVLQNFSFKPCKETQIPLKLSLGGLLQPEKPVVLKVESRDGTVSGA
# Summary of the method: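 Luminescent readout of luciferin produced by CYP3A4 (20 nM) dealkylation of Luciferin-PPXE, 25 uM (its KM). NADPH-driven reaction ran 60 min at RT after 10 min compound preincubation; data scaled to 57 uM ketoconazole as 100% inhibition.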
# [3] = target: Cytochrome P450 3A4 (Homo sapiens) (UniProt P08684); assay: qHTS Assay for Activators of Cytochrome P450 3A4 (AID 885; active = well fitted curve in the direction sought with a large enough effect; an effect the other way counts as inactive or inconclusive; also: nearly all actives have a fitted effect of over 65% in size)
# Summary of the method: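 CYP3A4 activity: Luciferin-PPXE O-dealkylation, 25uM substrate, 200mM KPO4, RT throughout. Read-out is luciferase luminescence; higher values reflect activation.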
# [4] = target: Alpha-galactosidase (Coffea arabica) (UniProt Q42656); assay: Counterscreen for Glucocerebrosidase Inhibitors: qHTS Assay for Coffee Bean alpha-Galactosidase at pH 4.5 (AID 957; active = well fitted curve in the direction sought with a large enough effect; an effect the other way counts as inactive or inconclusive)
# Sequence of Alpha-galactosidase (Coffea arabica) (Q42656 whole entry, looked up): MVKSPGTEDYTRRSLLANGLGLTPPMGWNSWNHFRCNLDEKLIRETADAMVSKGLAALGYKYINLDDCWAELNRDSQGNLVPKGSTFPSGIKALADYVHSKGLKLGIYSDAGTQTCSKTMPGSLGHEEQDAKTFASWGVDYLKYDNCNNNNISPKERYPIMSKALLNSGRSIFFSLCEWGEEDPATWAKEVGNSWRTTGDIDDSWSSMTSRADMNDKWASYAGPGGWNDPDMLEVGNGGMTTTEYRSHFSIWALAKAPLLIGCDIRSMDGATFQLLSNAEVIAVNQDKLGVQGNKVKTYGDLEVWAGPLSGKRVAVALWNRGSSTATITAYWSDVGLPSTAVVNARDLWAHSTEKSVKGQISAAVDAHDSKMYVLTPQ
# Summary of the method: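 Fluorogenic qHTS at pH 4.5 (citrate buffer with Tween-20): 2 nM enzyme, 80 uM 4-MU-alpha-galactoside substrate, compound titrated 0.7 nM to 77 uM, 20 min room temperature. Glycine/NaOH stop; 4-MU read Ex 365/Em 440; Hill-equation AC50 against no-enzyme and enzyme controls.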
# [5] = target: Alpha-galactosidase (Coffea arabica) (UniProt Q42656); assay: Counterscreen for Glucocerebrosidase Inhibitors: qHTS Assay for Coffee Bean alpha-Galactosidase at pH 5.9 (AID 998; active = well fitted curve in the direction sought with a large enough effect; an effect the other way counts as inactive or inconclusive)
# Summary of the method: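 Enzyme 2 nM + cpd (0.7 nM–77 uM titration) + 4-MU-alpha-Gal 80 uM, pH 5.9 citrate/Tween-20, RT 20 min, NaOH/glycine stop pH 10, fluor 365/440. Normalized to no-enzyme and full-activity controls; Hill-fit AC50.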
# [6] = Validation screen for inhibitors of Lassa infection (AID 463096)
# [7] = Inducers of the Endoplasmic Reticulum Stress Response (ERSR) in human glioma: Validation (AID 504836; active = well fitted curve in the direction sought with a large enough effect; an effect the other way counts as inactive or inconclusive)
# Summary of the method: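 Stably transfected U87-MG glioma cells carrying a GRP78-based luciferase sensor; 16 h compound incubation. Luminescence end-point read 10 min after Bright-Glo addition at room temperature.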
# [8] = qHTS for Inhibitors of the Functional Ribonucleoprotein Complex (vRNP) of Lassa (LASV) Arenavirus: LASV Primary Screen - GLuc reporter signal (AID 1347082; calls by dose curve; tested in HEK293 reporter line; also: nearly all actives have a fitted effect of over 60% in size; also: potency is read from the fitted curve at half-maximal effect)
# [9] = qHTS for Inhibitors of the Functional Ribonucleoprotein Complex (vRNP) of Lassa (LASV) Arenavirus: Viability assay - alamar blue signal for LASV Primary Screen (AID 1347083; calls by dose curve; tested in HEK293 reporter line; also: nearly all actives have a fitted effect of over 80% in size; also: potency is read from the fitted curve at half-maximal effect)
# [10] = qHTS for Inhibitors of the Functional Ribonucleoprotein Complex (vRNP) of Lymphocytic Choriomeningitis Arenaviruses (LCMV): Viability assay - alamar blue signal for LCMV Primary Screen (AID 1347085; calls by dose curve; tested in HEK293 reporter line; also: nearly all actives have a fitted effect of over 80% in size; also: potency is read from the fitted curve at half-maximal effect)
# [11] = target: Nucleoprotein (Lymphocytic choriomeningitis virus (strain Armstrong)) (UniProt P09992); assay: qHTS for Inhibitors of the Functional Ribonucleoprotein Complex (vRNP) of Lymphocytic Choriomeningitis Arenaviruses (LCMV): LCMV Primary Screen - GLuc reporter signal (AID 1347086); also: nearly all actives have a fitted effect of over 70% in size; also: potency is read from the fitted curve at half-maximal effect
# Sequence of Nucleoprotein (Lymphocytic choriomeningitis virus (strain Armstrong)) (P09992 whole entry, looked up): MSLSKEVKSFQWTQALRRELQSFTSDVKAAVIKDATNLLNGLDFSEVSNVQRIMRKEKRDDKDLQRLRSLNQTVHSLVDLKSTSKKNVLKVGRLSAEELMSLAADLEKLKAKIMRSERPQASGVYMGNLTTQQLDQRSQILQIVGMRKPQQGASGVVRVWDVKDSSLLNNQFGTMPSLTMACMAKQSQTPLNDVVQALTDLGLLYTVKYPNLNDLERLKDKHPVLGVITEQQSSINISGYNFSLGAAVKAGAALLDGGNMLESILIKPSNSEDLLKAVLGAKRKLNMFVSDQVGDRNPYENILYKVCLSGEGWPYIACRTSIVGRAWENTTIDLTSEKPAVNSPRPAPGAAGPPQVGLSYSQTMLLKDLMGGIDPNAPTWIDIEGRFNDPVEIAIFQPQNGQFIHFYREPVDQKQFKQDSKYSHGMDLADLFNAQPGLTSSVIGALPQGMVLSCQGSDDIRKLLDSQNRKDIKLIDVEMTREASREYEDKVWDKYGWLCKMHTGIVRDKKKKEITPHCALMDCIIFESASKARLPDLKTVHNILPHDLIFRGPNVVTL
# [12] = Cytotoxicity counterscreen for inhibitors of SARS-CoV-2 cell entry (AID 1645845); also: nearly all actives have a fitted effect of over 50% in size
# Summary of the method: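 Counterscreen run in the same HEK293-ACE2 line as the pseudotyped-particle entry assay, without particles. Viability after 48 h at 37 C was read as ATP luminescence, scaled between cell-containing and cell-free wells.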
# [13] = Primary qHTS to identify inhibitors of SARS-CoV-2 cell entry (AID 1645846); conditions: activity change, negative = inhibition: at 57.1 µM (top of the series) unless noted; also: nearly all actives have a fitted effect of over 45% in size
# Summary of the method: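 HEK293-ACE2 (Expi293F, stable hACE2), 1500 cells/well, o/n 37C; cpd 23 nL pin, 1 h; MLV-PP w/ SARS-CoV-2-S (Wuhan-Hu-1, Δ19 C-term); 48 h 37C; Bright-Glo luminescence; normalized vs S-PP and bald PP.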
# [14] = target: Estrogen receptor (Homo sapiens) (UniProt P03372); assay: qHTS assay for small molecule agonists of estrogen receptor alpha signaling (AID 588514); also: potency is read from the fitted curve at half-maximal effect; nearly all actives have a fitted effect of over 70% in size
# Sequence of Estrogen receptor (Homo sapiens) (P03372 whole entry, looked up): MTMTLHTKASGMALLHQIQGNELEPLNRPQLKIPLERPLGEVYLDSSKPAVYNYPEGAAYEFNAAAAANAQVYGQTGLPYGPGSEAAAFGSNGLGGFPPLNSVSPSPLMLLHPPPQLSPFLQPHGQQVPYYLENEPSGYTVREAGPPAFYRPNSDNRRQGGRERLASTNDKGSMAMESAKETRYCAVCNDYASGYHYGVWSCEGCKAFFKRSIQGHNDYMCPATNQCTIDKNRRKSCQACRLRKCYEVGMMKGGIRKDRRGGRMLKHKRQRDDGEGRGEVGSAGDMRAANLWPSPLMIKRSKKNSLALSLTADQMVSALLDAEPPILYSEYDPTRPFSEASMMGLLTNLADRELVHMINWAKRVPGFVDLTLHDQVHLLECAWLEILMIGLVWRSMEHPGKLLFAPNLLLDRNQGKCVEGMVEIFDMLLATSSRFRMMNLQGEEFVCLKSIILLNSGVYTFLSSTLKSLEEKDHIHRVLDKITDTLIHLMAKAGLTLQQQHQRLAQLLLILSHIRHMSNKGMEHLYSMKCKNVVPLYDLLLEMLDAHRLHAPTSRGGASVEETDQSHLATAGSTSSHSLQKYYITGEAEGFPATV
# Summary of the method: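 EC50 and efficacy came from Hill fits of beta-lactamase reporter signal (CCF4 dye, 2 h at room temperature) scaled between DMSO and 20 nM 17-beta-estradiol. Agonist mode: HEK293 ER-alpha-UAS-bla cells in charcoal/dextran-stripped serum medium, 18 h compound exposure at 37 C.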
# [15] = target: Bile acid receptor (Homo sapiens) (UniProt Q96RI1); assay: qHTS assay for small molecule agonists of farnesoid X receptor signaling (AID 588527); conditions: HEK293T FXR-UAS-bla, beta-lactamase ratio, 16 h; activation: stronger effect = higher value
# Sequence of Bile acid receptor (Homo sapiens) (Q96RI1 whole entry, looked up): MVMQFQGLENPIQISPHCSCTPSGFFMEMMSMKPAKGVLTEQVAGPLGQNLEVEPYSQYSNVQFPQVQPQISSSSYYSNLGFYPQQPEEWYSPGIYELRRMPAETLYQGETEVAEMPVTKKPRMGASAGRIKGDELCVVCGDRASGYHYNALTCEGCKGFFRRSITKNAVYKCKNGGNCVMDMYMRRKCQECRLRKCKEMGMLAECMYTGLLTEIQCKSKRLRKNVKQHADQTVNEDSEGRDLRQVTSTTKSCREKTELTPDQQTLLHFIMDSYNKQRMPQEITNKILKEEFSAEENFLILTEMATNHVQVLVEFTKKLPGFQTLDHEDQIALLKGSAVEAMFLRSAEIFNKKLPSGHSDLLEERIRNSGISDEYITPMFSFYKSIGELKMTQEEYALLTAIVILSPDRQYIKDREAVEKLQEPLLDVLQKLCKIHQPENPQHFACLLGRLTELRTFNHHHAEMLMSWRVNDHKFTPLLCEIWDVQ
# Summary of the method: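 FXR-UAS-bla HEK293T, 10% dialyzed FBS; cpds up to 92 uM titration, 16 h 37 C; CCF4 dye 2 h RT; fluorescence. Normalized to chenodeoxycholic acid 100 uM (100%) and DMSO (0%); Hill fit gives EC50, efficacy.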
# [16] = qHTS assay for small molecule agonists of the antioxidant response element (ARE) signaling pathway (AID 651741; active = well fitted activation curve with a large enough effect in the signal ratio; the % refers to the signal ratio; also: potency is read from the fitted curve at half-maximal effect)
# Summary of the method: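 Stably integrated ARE-beta-lactamase reporter HepG2 cells; 16 h compound incubation, 37 C; LiveBLAzer FRET substrate 2 h at room temperature; fluorescence intensity.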
# [17] = qHTS profiling of the MIPE4 collection as inhibitors of Plasmodium falciparum (3D7) proliferation (AID 743344; call rule not given here); conditions: P. falciparum 3D7 in erythrocytes, SYBR Green DNA fluorescence, 72 h; at 28.5 µM (top of the series) unless noted
# Summary of the method: (§1)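 Parasite DNA was quantified by SYBR Green I fluorescence (ex 485, em 535 nm) after overnight lysis in saponin/Triton buffer at room temperature. Cultures at 0.3% parasitemia and 2.5% hematocrit were first exposed to compound for 72 h at 37 C; signals were normalised to artemisinin (0.29 uM) and vehicle wells.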
# [18] = qHTS profiling of the MIPE4 collection as inhibitors of Plasmodium falciparum (DD2) proliferation (AID 743345; call rule not given here); conditions: P. falciparum Dd2 in erythrocytes, SYBR Green DNA, 72 h; at 28.5 µM (top of the series) unless noted
# Summary of the method: as §1
# [19] = qHTS profiling of the MIPE4 collection as inhibitors of Plasmodium falciparum (DD2) proliferation (Rep 2) (AID 743346; call rule not given here); conditions: P. falciparum Dd2 in erythrocytes, SYBR Green DNA, 72 h; at 28.5 µM (top of the series) unless noted
# Summary of the method: as §1
# [20] = qHTS profiling of the MIPE4 collection as inhibitors of Plasmodium falciparum (HB3) proliferation (AID 743347; call rule not given here); conditions: P. falciparum HB3 in erythrocytes, SYBR Green DNA, 72 h; at 28.5 µM (top of the series) unless noted
# Summary of the method: as §1
# [21] = VSVG counterscreen qHTS to identify inhibitors of SARS-CoV-2 cell entry (AID 1645847); also: potency is read from the fitted curve at half-maximal effect; nearly all actives have a fitted effect of over 65% in size
# Summary of the method: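 Expi293F/hACE2 cells, overnight plating; cpd 1 h, 37C/5% CO2; + VSV-G PP (MLV pseudotyping), 48 h; supernatant removed, Bright-Glo luciferase read. Norm: VSV-G PP and bald PP wells.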
# [22] = qHTS profiling for inhibitors of Plasmodium falciparum (3D7) proliferation (AID 743322; call rule not given here;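 also: infected erythrocytes exposed to compound for 72 h before lysis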); conditions: P. falciparum 3D7 proliferation; at 28.7 µM (top of the series)
# Summary of the method: as §1
# [23] = qHTS profiling for inhibitors of Plasmodium falciparum (DD2) proliferation (AID 743323; call rule not given here); conditions: lower = more inhibition; at 28.7 µM (top of the series)
# Summary of the method: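 SYBR Green fluorescence (ex 485, em 535 nm) of lysed cultures gives parasite DNA content; wells normalized to artemisinin (0.29 uM) and DMSO controls. Infected red cells: 0.3% parasitemia, 2.5% hematocrit, 72 h, 37 C.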
# [24] = qHTS profiling for inhibitors of Plasmodium falciparum (HB3) proliferation (AID 743324; active = well fitted curve in the direction sought with a large enough effect; an effect the other way counts as inactive or inconclusive); conditions: Plasmodium falciparum HB3 blood-stage proliferation; at 28.7 µM (top of the series)
# Summary of the method: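 SYBR Green fluorescence (485 ex/535 em) of lysed cultures, incubated overnight at room temperature in the dark, quantifies parasite DNA. Infected erythrocytes at 0.3% parasitemia and 2.5% hematocrit were exposed 72 h; values normalized to DMSO and 0.29 uM artemisinin controls.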
structure (smiles),measurement,setting,value
O=C1Nc2ccc(I)cc2/C1=C/c1cc(Br)c(O)c(Br)c1,Potency,[1],79.4 nM (active)
same,Potency,[2],5.01 µM (active)
same,Potency,[3],inactive
same,outcome,[4],inactive
same,outcome,[5],inactive
same,Potency,[6],inactive
same,outcome,[7],inactive
same,Potency,[8],inactive
same,Potency,[9],inactive
same,Potency,[10],inactive
same,Potency,[11],inactive
same,Potency,[12],inactive
same,"activity change, negative = inhibition",[13],-7.81%
O=S(=O)(O)CCSSCCS(=O)(=O)O,Potency,[8],inactive
same,Potency,[9],inactive
same,Potency,[10],inactive
same,Potency,[11],inactive
same,Potency,[12],inactive
same,Potency,[13],inactive
O=C1c2cccc(O)c2C(=O)c2c(O)cc(CO)cc21,Potency,[14],20 µM (active)
same,activation,[15],4.08% (inactive)
same,Potency,[16],12.2 µM (active)
same,"parasite growth, % of DMSO control",[17],321%
same,"parasite growth remaining, % of DMSO control (lower = more inhibition)",[18],99.1%
same,"parasite growth, % of control (lower = inhibition)",[19],97.1%
same,"growth, % of control",[20],568%
same,Potency,[8],inactive
same,Potency,[9],inactive
same,Potency,[10],inactive
same,Potency,[11],inactive
same,Potency,[12],inactive
same,"activity change, negative = inhibition",[13],-12.6%
O=C1NCCc2[nH]c(-c3ccncc3)cc21,Potency,[8],21.7 µM (active)
same,Potency,[9],6.85 µM (active)
same,Potency,[10],6.11 µM (active)
same,Potency,[11],10.9 µM (active)
same,Potency,[12],inactive
same,"activity change, negative = inhibition",[13],-95%
same,Potency,[21],9.61 µM (active)
O=C(O)c1ccccc1C(=O)Nc1ccc(-c2ccccc2)cc1,remaining parasite growth % (stronger effect = lower value),[22],93.1%
same,"activity, percent of control",[23],92.6%
same,"remaining proliferation (% of control), lower = more inhibition",[24],75.7%
same,"parasite growth, % of DMSO control",[17],93.6%
same,"parasite growth, % of control (lower = inhibition)",[19],82.2%
same,"growth, % of control",[20],87.2%
same,Potency,[8],inactive
same,Potency,[9],inactive
same,Potency,[10],inactive
same,Potency,[11],inactive
same,Potency,[12],inactive
same,Potency,[13],inactive
CCCCS(=N)(=O)CCC(N)C(=O)O (stereo not given),Potency,[6],inactive
same,outcome,[7],inactive
same,Potency,[8],inactive
same,Potency,[9],inactive
same,Potency,[10],inactive
same,Potency,[11],inactive
same,Potency,[12],inactive
same,Potency,[13],inactive
NC(=O)[C@@H](CCC(F)(F)F)N(Cc1ccc(-c2ncon2)cc1F)S(=O)(=O)c1ccc(Cl)cc1,Potency,[8],inactive
same,Potency,[9],inactive
same,Potency,[10],inactive
same,Potency,[11],inactive
same,Potency,[12],inactive
same,"activity change, negative = inhibition",[13],-47.2%
O=C(O)CCCc1c[nH]c2ccccc12,activation,[15],-2.14% (inactive)
same,Potency,[8],inactive
same,Potency,[9],inactive
same,Potency,[10],inactive
same,Potency,[11],inactive
same,Potency,[12],inactive
same,"activity change, negative = inhibition",[13],0.874%
Cc1cc(N2CCOCC2)cc2[nH]c(-c3c(NC[C@@H](O)c4cccc(Cl)c4)cc[nH]c3=O)nc12,Potency,[8],3.85 µM (active)
same,Potency,[9],0.769 µM (active)
same,Potency,[10],0.863 µM (active)
same,Potency,[11],1.53 µM (active)
same,Potency,[12],inactive
same,"activity change, negative = inhibition",[13],-9.29%
CCNC(=O)[C@H]1O[C@@H](n2cnc3c(N)nc(NCCc4ccc(CCC(=O)O)cc4)nc32)[C@H](O)[C@@H]1O,outcome,[7],inactive
same,Potency,[8],inactive
same,Potency,[9],inactive
same,Potency,[10],inactive
same,Potency,[11],inactive
same,Potency,[12],inactive
same,Potency,[13],inactive
